# Screens deposited in PubChem by The Scripps Research Institute Molecular Screening Center.
# rat GALR2 ag: GALR2 (rat) receptor agonism | O08726 | cell-based GALR2 agonist screen | activation, % at 10 µM | 16,000 compounds, 0.5% hits; in the data active = activation above about 15%
# Target sequence (O08726 whole entry, looked up): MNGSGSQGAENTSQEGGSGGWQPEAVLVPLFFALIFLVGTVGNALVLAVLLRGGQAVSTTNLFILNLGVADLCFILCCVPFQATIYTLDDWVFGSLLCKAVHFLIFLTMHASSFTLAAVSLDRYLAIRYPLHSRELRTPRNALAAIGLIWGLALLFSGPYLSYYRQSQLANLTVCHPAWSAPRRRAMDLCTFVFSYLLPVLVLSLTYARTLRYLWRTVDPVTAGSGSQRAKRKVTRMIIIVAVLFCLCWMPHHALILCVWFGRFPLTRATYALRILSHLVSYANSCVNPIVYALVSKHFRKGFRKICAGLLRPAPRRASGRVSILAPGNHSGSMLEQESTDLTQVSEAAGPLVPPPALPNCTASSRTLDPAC
# luminol inh ctr: quenches luminol chemiluminescence in Nox1 counter-screen | HRP/luminol/H2O2 chemiluminescence counterscreen | inhibition, % at 6.7 µM | 16,000 compounds, 0.4% hits | AID 1823; note: reference of the scale not given here
# PME-1 Maybridge: inhibitors of human PME-1 in Maybridge library; AID 2291; inhibition, % at 9 µM; Q9Y570; 16,000 compounds, 0.5% hits; recombinant PME-1, FP-Rh probe fluorescence polarization; in the data active = inhibition above about 30%
# S1P1 ag: S1P1 (human) receptor agonism; P21453; S1P1 agonist cell-based reporter assay; activation, % at 4.5 µM; 16,000 compounds, 1.5% hits; AID 1044; in the data active = activation above about 80%
# Nox1 inh: blocks human NADPH oxidase 1 activity | inhibition, % at 6.7 µM | HT29 cells, luminol chemiluminescence ROS | 16,000 compounds, 0.81% hits | Q9Y5S8
# NOTCH ag: NOTCH pathway agonism; NOTCH signaling luciferase reporter cells, luminescence; activation, % at 2.5 µM; 15,000 compounds, 0.4% hits; in the data active = activation above about 2.2%
# * hit, by the source's call. Hits are enriched below; roughly 4.1% of the tested compounds scored in any of these assays. Cut-off read from the data, not from the text of the source, unless noted: active = inhibition above about 75%; inactive = the rest.
SMILES,rat GALR2 ag,luminol inh ctr,PME-1 Maybridge,S1P1 ag,Nox1 inh,NOTCH ag
CN1CCN(c2ccccc2C=C(C#N)C#N)CC1,0,0,2,-26,12,0
Cc1nn(Cc2ccccc2Cl)c(=N)s1,-7,-2,3,-5,-77,-1
CC(=O)OC12CCC(=O)C=C1CCC1C3CCC(=O)C3(C)CCC12 (centres undefined),-5,-3,-11,9,-6,1
CNC(=O)Oc1ccc(-c2nc(CSc3ccc(Cl)cc3)cs2)cc1,-7,102*,-11,40,-27,0
COc1cc2c(cc1OC)[C@@H]1C(=O)c3ccc4c(c3O[C@@H]1CO2)C[C@H](C(C)C)O4,-11,-2,5,110*,15,0
COC(CSc1nc2cccc(F)c2c(=O)n1-c1ccc(C)c(C)c1)OC,-9,2,0,1,-5,-1
O=C1C(Cl)=C(Cl)C(=O)c2ccccc21,-18,13,45*,72,34,-1
Cc1c([N+](=O)[O-])cc2c(c1[N+](=O)[O-])C(C)(C)CC2(C)C,-11,1,0,102*,-6,0
Nc1c([N+](=O)[O-])cncc1[N+](=O)[O-],-4,2,-7,111*,-96,0
CC(=O)C1=NN(c2ccccc2)C2c3cccc4cccc(c34)C12 (centres undefined),-5,1,-3,0,-32,0
